“And” between values parts separate entries of the source, which are not always exact repeats. Identical values can stand only once. The panel holds about 83,000 compounds, 20% with a hit somewhere; the sample as a whole holds those more often.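 Interpretation: 100, growth as untreated; towards 0, rising growth inhibition; 0, no net growth; 0 to -100, cell death. Compounds scoring below 10 were considered active.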 The source made the active and inactive calls.

For the assay, the system named is MCF7 breast. Briefly: NCI-60 one-dose screen, 48 h (100 = growth as untreated, 0 = no growth, -100 = all killed). To be noted: 10 µM unless noted.
Consider `NC1N=C(c2ccc(Cl)cc2)C2=C(N1)c1ccccc1CC2` (centres undefined), for which the growth is 13.4% [100 µM] (inactive) and -96.2% [100 µM] (active).

On to `N#CC1(C#N)C2CCCCC23OC(=N)C1(C#N)C(c1ccccc1)O3` (centres undefined), for which the growth is -47% [100 µM] (active).

For the compound `COc1cc2c3cc1Oc1c(OC)c(OC)cc4c1C(Cc1ccc(O)c(c1)-c1cc(ccc1OC)CC3N(C)CC2)N(C)CC4` (centres undefined), the growth was 10.3% [100 µM] (inactive) and -92.9% [100 µM] (active).

Take `COc1ccc2cc(CN3CCC(C4CCNCC4)CC3)ccc2c1`: the growth was -76.9% [100 µM] (active) and -23.4% [100 µM] (active).

In the case of `N#Cc1c(N)oc(-c2cccc([N+](=O)[O-])c2)c1C#N`, the growth is 12.3% [100 µM] (inactive) and -50% [100 µM] (active).

In the case of `COc1c(OC)c(OC)c2c(c1OC)c(=O)c1ccccc1n2C`, the growth is 65.5% [100 µM] (inactive) and -50% [100 µM] (active).

Take `C=C(CCC(C(=O)O)C1CCC2(C)C3=C(CCC12C)C1(C)CCC(O)C(C)(C)C1CC3)C(C)C` (centres undefined): the growth was -52.5% [100 µM] (active) and -56.2% [100 µM] (active).

`O=C1NC(N/N=C\C(O)C(O)C(O)C(O)CO)=N/C1=C\c1ccc(Cl)cc1` (centres undefined): the growth is 58.4% [100 µM] (inactive) and 13.9% [100 µM] (inactive).

Consider `CC1C2(C)OC(=N)C(C#N)(C(c3cccc([N+](=O)[O-])c3)O2)C1(C#N)C#N` (centres undefined), for which the growth was 98.4% [100 µM] (inactive).

For `C=CCn1c2c(c3ccccc3c1=O)C(=O)c1ccccc1-2`, the growth was 68.3% [100 µM] (inactive) and 23.2% [100 µM] (inactive).

As to `Cc1ccc(C)c(NC(=O)/C(=N\N)C(c2cnc3ccc([N+](=O)[O-])cc3n2)[N+](=O)[O-])c1` (centres undefined), the growth was 50.4% [100 µM] (inactive) and 9.64% [100 µM] (active).

As to `COc1cc2c(cc1-c1coc3cc(O)ccc3c1=O)OCO2`, the growth is 67.5% [100 µM] (inactive) and 58.5% [100 µM] (inactive).

`Cc1ccc(/C=N/Nc2nncc3ccccc23)s1`: the growth was 19% [100 µM] (inactive) and 4.27% [100 µM] (active).

On to `CC(=N\N=C\c1ccccn1)/C(C)=N/N=C/c1ccccn1`, for which the growth is 76.4% [100 µM] (inactive) and 78.5% [100 µM] (inactive).

The values above are taken from PubChem BioAssay (NCI).
